The results in this text go back to PubChem BioAssay AID652017 (The Scripps Research Institute Molecular Screening Center, 2013).

The whole screen tested about 370,000 compounds, of which about 3,800 (1%) were called active. The entries come from a sample that favours actives as a whole. Unmarked numbers belong to inactive results. Rule as the data show it: active = activation above about 7.8%; inactive = the rest.

The assay in a line: SMARCA2 (BRM) function activators, primary screen, cell-based, luminescence, high throughput (AID 652017).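 Also: 0% = vehicle wells and 100% = reference activator wells.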 The conditions noted are these: MG213 cells, MMTV-luciferase reporter, dexamethasone, overnight; at 9.1 µM; hits give high values.
Regarding `COc1ccc(C(=O)Nc2ccnn2C2CCN(Cc3ccncc3)CC2)cc1`, the activation was -1.75%.
The result for `C=CC[C@]12C[C@@]3(O[C@H](c4ccc(C(F)(F)F)cc4)N=C3C[C@H](c3ccc(OC)cc3)[C@H]1C)N(C1CCN(Cc3ccccc3)CC1)C2=O` reads -1.14%; that for `CCOc1ccc(-c2c(C)n([O-])c3c([n+]2=O)CCCC3)cc1`, 0.92%; that for `Cc1cc(-c2n[nH]c(=S)n2/N=C/C(Br)=C/c2ccccc2)n[nH]1`, 12.8% (active).
For `Cc1ccc(Cn2cc(CN3[C@@H](C)COc4cc(Br)ccc4S3(=O)=O)nn2)cc1` the value was -6.23%; for `COc1ccc(CNS(=O)(=O)c2ccc(NC(=O)N3CCCCC3)cc2)cc1`, -3.18%.
As for `CCOC(=O)[C@@]12CCC3=C1N(CCC3)C(=O)[C@H](CC(=O)N1CCN(C(=O)c3ccco3)CC1)C2`, the activation is -0.99%.
The result for `COc1ccc2c(C(C)c3ccc(N)cc3)cn(C)c2c1` (stereo not drawn) reads -3.82%; that for `O=S1(=O)c2c(NCc3ccco3)cccc2Oc2ccccc2CN1Cc1cn(Cc2cccc(C(F)(F)F)c2)nn1`, -3.67%.
The result for `C[C@@H]1CN([C@H](C)CO)C(=O)CCCn2cc(nn2)CO[C@H]1CN(C)S(=O)(=O)c1ccc(Oc2ccccc2)nc1` reads -2.13%.
The result for `NC(=O)Cc1ccc2sc(-c3ccccc3)nc2c1` reads 2.7%.
Turning to `CN1CCC[C@@H]1CCO[C@](C)(c1ccccc1)c1ccc(Cl)cc1`, the activation is -5.64%.
As to `CC(C)CC1NC(=O)c2cc(Cl)ccc2-n2c1nc1ccccc1c2=O` (stereo not drawn), the activation is -0.02%.
For `Cn1c(-c2ccc(F)cc2)cc2onc(-c3ccccc3Cl)c2c1=O`, the activation is 9.9% (active).
On to `Cc1cc(=O)[nH]c(SCC(=O)Nc2ccc(Cl)cc2C)n1`, for which the activation is -2.94%.
The result for `CC1CCN(CC(=O)c2c[nH]c3ccccc23)CC1` reads 4.35%.
Take `CC1CCCCN1C(=S)NCc1ccccc1` (stereo not drawn): the activation is 8.25% (active).
`Cc1ccc(-n2c(SCC(=O)Nc3cccc4ccccc34)nnc2-c2ccccn2)cc1`: the activation was -2.65%.
Regarding `O=C(NCCc1c[nH]c2ccccc12)OCc1cn(-c2c(F)cccc2F)nn1`, the activation is -1.59%.
In the case of `COc1cccc2cc(/C(C)=N/NC(=O)c3ccco3)oc12`, the activation is 5.77%.
The result for `O=C(N[C@H]1CC[C@H](CC(=O)N2CCCCC2)O[C@@H]1CO)c1cccc(F)c1` reads 8.81% (active); that for `Cn1c(=O)c2c(nc(N/N=C/c3cccs3)n2Cc2ccc(Br)cc2)n(C)c1=O`, -0.25%; that for `COc1ccc(S(=O)(=O)N(CC(=O)N/N=C/c2ccc(C(=O)O)cc2)Cc2ccccc2)cc1OC`, 0.18%.
